Screening data from PubChem BioAssay.
Most compounds without a hit are left out; they make up all but 5.7% or so of the library.
HT1080 IDH1KD tx = toxicity to HT-1080 IDH1 knockdown cells (counter line); AID 686971; HT-1080 IDH1 knockdown viability, ATP luminescence, 48 h; Potency, µM (titrated, usually from 46.1 µM), for the others: at the top dose activity, negative = toxicity, actives largely listed as cytotoxic; 360,000 compounds, 2% hits;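 note: 0% = DMSO wells and -100% = cell-free medium wells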
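Cytotoxicity counter-line: IDH1KD HT-1080, 48 h, CellTiter-Glo. Curves classed by r2, magnitude and activity.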
KB-V1 MDR tox = KB-V1 MDR subline cytotoxicity | 400,000 compounds, 3.4% hits | Potency, µM (highest dose often 46.1 µM), hits mostly cytotoxic | AID 1347076 | KB-V1 MDR cells viability, CellTiter-Glo, 72 h; note: nearly all actives have a fitted effect of over 60% in size
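Drug-selected KB-V1 cells, grown in DMEM lacking phenol red with 10% FBS, receive compound titrations; after three days at 37 degrees C, surviving cell ATP is quantified by CellTiter-Glo luminescence and responses normalized and curve-fitted.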
KB-3-1 cytotox = KB-3-1 parental cell cytotoxicity; Potency, µM (top dose mostly 46.1 µM), actives largely listed as cytotoxic; 400,000 compounds, 1.4% hits; KB-3-1 viability, CellTiter-Glo ATP luminescence, 72 h; note: nearly all actives have a fitted effect of over 60% in size
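Here the drug-naive KB-3-1 line serves as comparator for MDR sub-line selectivity; cells received compound titrations, 72 h at 37 °C, then CellTiter-Glo readout.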
HT1080-NT tox = kills 2HG-producing HT-1080-NT fibrosarcoma cells | HT-1080-NT fibrosarcoma viability, CellTiter-Glo ATP luminescence, 48 h | Potency, µM (highest dose often 46.1 µM), inactives show at the highest dose activity, negative = less viability, actives largely listed as cytotoxic | 360,000 compounds, 1.6% hits;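 note: NT is the 2HG producing partner of a matched IDH1 knockdown line; 0% = DMSO-treated cells and -100% = media-only wells without cells; nearly all actives have a fitted effect of over 55% in size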
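A 48-hour cytotoxicity screen used HT-1080-NT cells plated 2 hours before compound delivery. ATP-based CellTiter-Glo luminescence measured viability, normalized to DMSO and no-cell controls.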
The depositor's hits bear a star; i = inactive; ? = inconclusive; . = not tested or not shown; ! = not confirmed by another sample; [ ] = remark or other dose. Calls come from the whole dose curve; as a rule, active = well fitted curve in the direction sought with a large enough effect; inconclusive = small, poorly fitted or top-dose-only effect, or another doubt; inactive = no such curve, though single readings can be large; an effect the other way counts as inactive or inconclusive. Unless noted, % is set by controls: 0 for no effect and ±100 for the full control effect; potency is the fitted concentration of half-maximal effect.

SMILES	HT1080 IDH1KD tx	KB-V1 MDR tox	KB-3-1 cytotox	HT1080-NT tox
COC(=O)[C@]12CCCCC=C1N(Cc1cccc3ccccc13)C(=O)[C@H](CC(=O)NCc1ccc(OC)c(OC)c1)C2	?	?	5.8µM*	?
O=C(Cc1csc(Nc2nc(=S)[nH]c3ccccc23)n1)N1CCN(c2cccc(C(F)(F)F)c2)CC1	-1.0%	23.1µM*	13µM*	-9.7%
Cn1ncc(Br)c1C(=O)NC1C2CC3CC(C2)CC1C3 (stereo unspecified)	0.4%	i	i	-1.5%
CCCCCNC(=O)c1cn(CC)c2cc(N3CCN(C)CC3)c(F)cc2c1=O	?	i	i	16.4µM*
Cc1cccc(C(=O)N2CCC(=O)N([C@H](COCc3cccc(C(F)(F)F)c3)Cc3ccccc3)CC2)c1	?	23.1µM*	i	?
CNC(=O)c1ccc(CN(C)C(=O)/C=C/c2ccc(S(=O)(=O)N3CCCCCC3)cc2)cc1	-16.8%	i	i	-7.2%
O=Nc1c(O)[nH]c2ccc(Cl)c(Cl)c12	?	?	0.411µM*	?
CCn1cc(C2=NC(C)CO2)c2ccccc21 (stereo unspecified)	10µM*	i	i	11.2µM*
COc1nc(-c2cccs2)cc(-c2ccc(C)cc2)c1C#N	?	11.2µM*	15.8µM*	?
O=C(Cc1sc(Nc2ccccc2)nc1-c1ccccc1)NCc1ccccc1	?	?	16.4µM*	?
O=C(Cn1cc(S(=O)(=O)Cc2ccccc2)c2ccccc21)Nc1ccccc1	0.2%	18.4µM*	i	-17.1%
CCc1nc2ccc(C(=O)NC3CCN(Cc4ccccc4)CC3)cn2c1N(CC)Cc1cccc(Br)c1	23.1µM*	8.2µM*	?	?
COc1ccccc1CNS(=O)(=O)c1ccc(-c2cnc(C3CC3)o2)cc1	?	5.8µM*!	?	4.61µM*
Cc1cc(N2CCN(c3ccccc3)CC2)nc(-n2nc(C)cc2C)n1	1.12µM*	2.59µM*	i	0.708µM*
CNCC/C=C1/c2ccccc2CSc2ccccc21	?	i	i	16.4µM*
Cc1ccc(C)c(S(=O)(=O)Nc2cc(SCC(=O)O)c(O)c3ccccc23)c1	18.4µM*	?	?	23.1µM*
CC(C)Cn1c(N)c(C(=O)NCCN2CCOCC2)c2nc3ccccc3nc21	2.6%	23.1µM*	i	4.0%
CC(C)[C@H](NS(=O)(=O)c1ccccc1)C(=O)OCc1cc([N+](=O)[O-])cc2c1OCOC2	-4.8%	i	i	-1.2%
Cc1ccc2scc(N3CCCCC3)c(=O)c2c1	.	i	i	.
Cc1cc(C)c2nccc(C)c2c1	.	i	i	.
COc1ccc(NC(=O)COCc2cc(-c3cccs3)on2)cc1	.	i	i	.
Cc1nn(-c2ccccc2)c2c1N(CC(=O)NCc1ccc(N(C)C)cc1)C(=O)CS2	.	i	i	.
COc1ccccc1NC(=O)c1nnn(Cc2ccccc2)c1NC(C)=O	7.1%	i	i	7.6%
Cc1cccc(-n2c(SCc3cc(=O)n4ccsc4n3)nc3ccccc32)c1	-14.3%	13µM*	?	-22.5%
CCC(CC)C(=O)Nc1ccc(C(=O)OCc2cc(=O)n3nc(C4CC4)sc3n2)cc1	.	?	i	.
SMILES	HT1080 IDH1KD tx	KB-V1 MDR tox	KB-3-1 cytotox	HT1080-NT tox
CCOc1ccc(Nc2nc(N)c3ccccc3n2)cc1	18.4µM*	?	?	20.6µM*
COC(=O)c1c(C)[nH]c(C(=O)C(C)OC(=O)c2cc(C)oc2C)c1C (stereo unspecified)	-23.3%	.	.	9.6%
Cc1cc(C)n2ncc(C(=O)NCC(C)C)c2n1	.	i	i	.
O=C(c1cccc(Cl)c1)N1CCN(c2ccc3c(c2)C2CC3CCN2C(=O)OCc2ccccc2)CC1 (stereo unspecified)	?	16.4µM*	?	?
Cc1c(C(=O)O)[nH]c2ccc([N+](=O)[O-])cc12	13.0%	i	i	0.4%
COc1cc(OC)c(C2=NOC(C(=O)Nc3cc(C)nn3-c3ccccc3)C2)cc1Cl (stereo unspecified)	-5.9%	18.4µM*	i	-0.3%
Cc1nc(NC2=NCN(Cc3cccnc3)CN2)nc2ccccc12	-22.2%	i	i	22.3%
CC1CCCCN1C(=O)c1cnn2c1NC(=C1CC1)C=C2C(F)F (stereo unspecified)	1.4%	.	.	6.6%
Nc1nc(=S)[nH]c(N)c1N	.	i	i	.
CCN(CC)c1ccc(/C=C2\SC(=O)N(C(C)C)C2=O)o1	7.31µM*	i	?	16.4µM*
